Test results published in PubChem BioAssay.
Where “and” joins values, the source holds several entries; their conditions need not be identical. Identical values can stand only once. Calls of active or inactive are those of the source.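 The calls were made as follows, unless noted: active = thallium flux through the channel raised or lowered by more than 3 SD from vehicle-only wells, actives on both sides; inactive = the rest.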 Non-standard residues stand in square brackets, D forms with d. Residues, ends and D or L forms follow the SMILES beside them. pGlu = O=C1CC[C@@H](C(=O)O)N1; Thz = O=C(O)[C@@H]1CSCN1

Assays:
[1] = test system: F380Y; experiment: BK channel mutant inhibitors and activators – cell-based, U2OS BacMam, thallium flux, beta subunits, selectivity assay, profiling panel (AID 1259406); settings: U2OS BacMam BK variants, at 30 µM;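 also: initial slope of Thallos dye fluorescence rise after thallium is added; log ratio against the mean of 0.3% DMSO vehicle wells on the same plate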
[2] = test system: F380Y/beta1; experiment: as above; settings: U2OS BacMam BK variants, at 30 µM
[3] = test system: F380Y/beta2Delta; experiment: as above; settings: U2OS BacMam BK variants, at 30 µM
[4] = test system: F380Y/beta4; experiment: as above; settings: U2OS BacMam BK variants, at 30 µM
[5] = target: Calcium-activated potassium channel subunit alpha-1 (Homo sapiens) + Leucine-rich repeat-containing protein 26 (Homo sapiens) (UniProt Q12791+Q2I0M4); experiment: as above; settings: U2OS BacMam BK variants, F380Y/Slo1WT/gamma1, at 30 µM
Sequence of Calcium-activated potassium channel subunit alpha-1 (Homo sapiens) + Leucine-rich repeat-containing protein 26 (Homo sapiens) (Q2I0M4 whole entry, looked up, one chain of several): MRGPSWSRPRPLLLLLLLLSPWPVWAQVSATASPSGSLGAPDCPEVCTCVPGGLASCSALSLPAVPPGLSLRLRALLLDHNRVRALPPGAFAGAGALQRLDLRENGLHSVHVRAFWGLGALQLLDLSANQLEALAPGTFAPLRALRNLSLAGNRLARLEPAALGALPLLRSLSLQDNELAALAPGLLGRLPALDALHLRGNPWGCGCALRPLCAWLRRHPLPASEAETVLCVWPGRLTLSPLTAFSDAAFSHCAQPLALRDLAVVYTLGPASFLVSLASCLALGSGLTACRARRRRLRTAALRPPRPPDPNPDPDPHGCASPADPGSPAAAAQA

[6] = test system: R275C; experiment: as above; settings: U2OS BacMam BK variants, at 30 µM
[7] = test system: R275C/beta1; experiment: as above; settings: U2OS BacMam BK variants, at 30 µM
[8] = test system: R275C/beta2Delta; experiment: as above; settings: U2OS BacMam BK variants, at 30 µM
[9] = test system: R275C/beta4; experiment: as above; settings: U2OS BacMam BK variants, at 30 µM
[10] = test system: R275C/Slo1WT/beta2; experiment: as above; settings: U2OS BacMam BK variants, at 30 µM
[11] = P. berghei load reduction in hepatocytes – cell-based, HepG2, luciferase luminescence, HepG2 viability, primary screen (AID 624349; in the data active = parasite load remaining mostly below about 12%, no sharp cut-off; inactive = mostly above about 10%;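 also: 100% = mean of DMSO negative control wells on the same plate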); settings: P. berghei liver stage in HepG2, luciferase luminescence, concentration not given here; parasite load remaining: stronger effect = lower value; viability: measured here: HepG2 viability without parasites
[12] = signal quenchers or enhancers, Cy5 substrate/SSB – biochemical, NIH Clinical Collection, E. coli SSB, artefact control for HCV NS3 helicase inhibitor project (AID 743268; call rule not given here); settings: Cy5-oligo bound E. coli SSB, fluorescence interference
[13] = test system: Hepatitis C virus NS3 helicase; experiment: blockers of NS3h binding to DNA – biochemical, fluorescence polarization, NIH Clinical Collection, primary screen (AID 743270; call rule not given here); settings: NS3 helicase binding to Cy5-dT15 DNA, stronger effect = higher value, concentration not given here
[14] = target: Single-stranded DNA-binding protein (Escherichia coli (strain K12)) (UniProt P0AGE0); experiment: SSB-ssDNA binding inhibitors – biochemical, fluorescence polarization, NIH Clinical Collection, counter-screen for HCV NS3 helicase inhibitor project (AID 743271; in the data active = inhibition above about 28%); settings: E. coli SSB-DNA binding, stronger effect = higher value, concentration not given here
[15] = compounds distorting NS3 helicase fluorescence signal – biochemical, NIH Clinical Collection, artefact control for HCV NS3 helicase inhibitor project (AID 743272; call rule not given here;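 also: HCV NS3 helicase with a Cy5 labelled single stranded DNA probe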); settings: fluorescence interference counterscreen, HCV NS3 helicase assay; stronger effect = lower value
[16] = modulation of C. elegans fzo-1 (AID 1259413; call rule not given here;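 also: fzo-1 mutant C. elegans worms in liquid wells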); settings: C. elegans fzo-1 modulator screen, mean read-out; stronger effect = higher value
[17] = EMT-state selective cytotoxicity in co-culture – imaging, PC-3E GFP, TEM4-18 mCherry, primary screen (AID 1345086;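 active = compounds killing one labelled cell type while sparing the other, by normalised counts and ratio limits, not self-fluorescent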;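 as to all read-outs here: cells exposed to compound for 72 h before imaging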;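 as to red/green cell ratio (normalised): normalised mesenchymal count divided by normalised epithelial count so high means epithelial killing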); settings: PC-3E GFP / TEM4-18 mCherry co-culture, imaging cell counts, at 1 µM; for red/green cell ratio (normalised): actives lie on both sides, counts scaled to control wells, 1 = unselective
[18] = viability loss with induced miR-34 in A549 – imaging, A549 dox-inducible miR-34, nuclei and caspase counts, primary screen (AID 1347080;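 active = compounds whose cell count with miR-34 switched on is under 0.7 times the count with it off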); settings: A549 miR-34 inducible, Hoechst nuclei count, 48 h
[19] = MELAS cybrid and Rieske KO viability enhancers – cell-based, MELAS cybrids, Rieske KO mouse fibroblasts, CellTiter-Glo, primary screen (AID 1508586;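 active = mean z-score across replicates of 1.96 or higher in either the MELAS or the Rieske mutant cell line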;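 also: z relative to plate mean and SD of compound and empty wells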); settings: low glucose
[20] = measured here: epithelial PC-3E GFP cell survival
[21] = measured here: mesenchymal TEM4-18 mCherry cell survival
[22] = stronger effect = lower value, cell number ratio, induced over uninduced
[23] = measured here: relative caspase fold change +Dox/-Dox
[24] = measured here: total cells with miR-34 induction, stronger effect = lower value
[25] = measured here: total cells without miR-34 induction
[26] = MELAS cybrid survival, CellTiter-Glo 48 h, stronger effect = higher value
[27] = Rieske KO mouse fibroblast survival, CellTiter-Glo 72 h

Cc1ccccc1C=C1N=C(c2ccccc2)OC1=O
inactive: log fold change Tl+ flux [1] -0.012 | log fold change Tl+ flux [2] 0.0199 | log fold change Tl+ flux [3] 0.0497 | log fold change Tl+ flux [4] -0.0336 | log fold change Tl+ flux [5] -0.00351 | log fold change Tl+ flux [6] -0.000743 | log fold change Tl+ flux [7] 0.036 | log fold change Tl+ flux [8] 0.0102 | log fold change Tl+ flux [9] 0.00185 | log fold change Tl+ flux [10] 0.0353

CC[C@H]1OC(=O)[C@H](C)[C@@H](O[C@H]2C[C@@](C)(OC)[C@@H](O)[C@H](C)O2)[C@H](C)[C@@H](O[C@@H]2O[C@H](C)C[C@H](N(C)C)[C@H]2O)[C@](C)(O)C[C@@H](C)CN(C)[C@H](C)[C@@H](O)[C@]1(C)O
1.27: normalised cell number [17, 21]
118% and 82.2% and 91.4%: viability [11]
1.02: normalised cell number [17, 20]
10500 and 11200: cell count [18, 25]
9960 and 9940: cell count [18, 24]
2.3 and 7.33: fold change [18, 23]
inactive: parasite load remaining [11] 58.8% and 152% and 299% | fluorescence ratio [12] 1.05 | inhibition [13] 1.36% | inhibition [14] -1.24% | fluorescence ratio [15] 1.02 | mean signal [16] 266 | red/green cell ratio (normalised) [17] 1.25 | fold change [18, 22] 0.953 and 0.891 | log fold change Tl+ flux [1] 0.0649 | log fold change Tl+ flux [2] 0.00314 | log fold change Tl+ flux [3] 0.0029 | log fold change Tl+ flux [4] -0.0644 | log fold change Tl+ flux [5] -0.014 | log fold change Tl+ flux [6] 0.011 | log fold change Tl+ flux [7] 0.0228 | log fold change Tl+ flux [8] -0.0452 | log fold change Tl+ flux [9] -0.073 | log fold change Tl+ flux [10] 0.026

CN/C(=C\[N+](=O)[O-])NCCSCc1csc(CN(C)C)n1
5.48: fold change [18, 23]
11400: cell count [18, 24]
1.14: normalised cell number [17, 20]
13100: cell count [18, 25]
1.02: normalised cell number [17, 21]
inactive: parasite load remaining [11] 44.5% and 113% | fluorescence ratio [12] 1.02 | inhibition [13] 1.19% | inhibition [14] -0.1% | fluorescence ratio [15] 0.97 | mean signal [16] 274 | red/green cell ratio (normalised) [17] 0.9 | fold change [18, 22] 0.871 | log fold change Tl+ flux [1] 0.0132 | log fold change Tl+ flux [2] -0.0313 | log fold change Tl+ flux [3] 0.0292 | log fold change Tl+ flux [4] 0.0177 | log fold change Tl+ flux [5] -0.0126 | log fold change Tl+ flux [6] 0.0141 | log fold change Tl+ flux [7] -0.02 | log fold change Tl+ flux [8] -0.0114 | log fold change Tl+ flux [9] -0.00775 | log fold change Tl+ flux [10] 0.0359
104% and 78.4%: viability [11]

CCOC(=O)c1ccc(OC(=O)CCCCCN=C(N)N)cc1
77.4% and 88.1%: viability [11]
inactive: parasite load remaining [11] 117% and 36.3% | fluorescence ratio [12] 1.04 | inhibition [13] 0.4% | inhibition [14] -1.64% | fluorescence ratio [15] 0.95 | mean signal [16] 243 | z-score [19, 26] -0.35 and 0.272 | log fold change Tl+ flux [1] -0.0684 | log fold change Tl+ flux [2] -0.00638 | log fold change Tl+ flux [3] -0.0274 | log fold change Tl+ flux [4] -0.0274 | log fold change Tl+ flux [5] 0.00659 | log fold change Tl+ flux [6] -0.063 | log fold change Tl+ flux [7] -0.0293 | log fold change Tl+ flux [8] -0.0476 | log fold change Tl+ flux [9] -0.00905 | log fold change Tl+ flux [10] -0.0477
0.185 and -0.0147: z-score [19, 27]

O=C1CC[C@@H](C(=O)N2CSC[C@H]2C(=O)O)N1 ([pGlu]-[Thz]-OH)
0.93: normalised cell number [17, 21]
-0.48: z-score [19, 27]
0.97: normalised cell number [17, 20]
inactive: parasite load remaining [11] 123% | fluorescence ratio [12] 1 | inhibition [13] 5.94% | inhibition [14] 3.75% | fluorescence ratio [15] 0.96 | mean signal [16] 225 | red/green cell ratio (normalised) [17] 0.96 | z-score [19, 26] 0.585 | log fold change Tl+ flux [1] -0.0365 | log fold change Tl+ flux [2] 0.0192 | log fold change Tl+ flux [3] 0.00122 | log fold change Tl+ flux [4] 0.0189 | log fold change Tl+ flux [5] -0.0423 | log fold change Tl+ flux [6] -0.0391 | log fold change Tl+ flux [7] -0.0174 | log fold change Tl+ flux [8] -0.0226 | log fold change Tl+ flux [9] -0.00158 | log fold change Tl+ flux [10] -0.0454
115%: viability [11]

CC(Cc1ccc(O)c(O)c1)(NN)C(=O)O (stereo not drawn)
97.1% and 84.8%: viability [11]
1.1: normalised cell number [17, 20]
2.2 and 3.05: fold change [18, 23]
10100 and 12600: cell count [18, 25]
active: log fold change Tl+ flux [6] 0.0956
9190 and 11400: cell count [18, 24]
1.3: normalised cell number [17, 21]
inactive: parasite load remaining [11] 41.4% and 31.2% | fluorescence ratio [12] 1.04 | inhibition [13] -2.27% | inhibition [14] -0.48% | fluorescence ratio [15] 1.05 | mean signal [16] 254 | red/green cell ratio (normalised) [17] 1.18 | fold change [18, 22] 0.911 and 0.909 | log fold change Tl+ flux [1] -0.0414 | log fold change Tl+ flux [2] 0.04 | log fold change Tl+ flux [3] 0.0399 | log fold change Tl+ flux [4] 0.0475 | log fold change Tl+ flux [5] 0.00594 | log fold change Tl+ flux [7] 0.024 | log fold change Tl+ flux [8] 0.0162 | log fold change Tl+ flux [9] -0.024 | log fold change Tl+ flux [10] -0.00513

CN(C)CCCC1(c2ccc(F)cc2)OCc2cc(C#N)ccc21 (stereo not drawn)
1.31: normalised cell number [17, 21]
1.12: normalised cell number [17, 20]
-0.153 and 0.348 and -0.881: z-score [19, 27]
inactive: fluorescence ratio [12] 1.03 and 1.01 | inhibition [13] -5.94% and -0.45% | inhibition [14] -1.64% and 0.29% | fluorescence ratio [15] 0.99 and 1.03 | mean signal [16] 220 | red/green cell ratio (normalised) [17] 1.17 | z-score [19, 26] -0.338 and 0.623 and -0.34 | log fold change Tl+ flux [1] 0.0263 and 0.0749 | log fold change Tl+ flux [2] 0.0236 and -0.0159 | log fold change Tl+ flux [3] 0.0311 and 0.0638 | log fold change Tl+ flux [4] 0.0583 and -0.00121 | log fold change Tl+ flux [5] 0.0169 and -0.0497 | log fold change Tl+ flux [6] -0.0255 and -0.00148 | log fold change Tl+ flux [7] 0.0362 and 0.0712 | log fold change Tl+ flux [8] 0.0568 and 0.0646 | log fold change Tl+ flux [9] 0.0241 and 0.0131 | log fold change Tl+ flux [10] 0.0494 and 0.00231
